Measurements as given in PubChem BioAssay (EPA / NIEHS).
The source made the active and inactive calls. The calls were made as follows: active = hit-call score of the fitted dose curve at least 0.9, where 1 is the maximum; inactive = score below 0.9.

Legend:
Conditions in all cases: mRNA level, 48 h; actives raise or lower the signal
[1] = read-out: Interleukin 6 (IL6), IL6 (gene 3569); assay: LTEA_HepaRG_IL6: Life Technologies and Expression Analysis (LTEA) Assay for Interleukin 6 (IL6) using HepaRG (AID 2283509)
How it was run: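 HepaRG cells exposed in duplicate for 48 h to eight half-log concentrations, top 100 uM, in 0.5% DMSO serum-free induction medium. mRNA measured by qRT-PCR, normalized to ACTB, GAPDH and POLR2A. Bidirectional fit versus DMSO.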

[2] = read-out: Interleukin 6 Receptor (IL6R), IL6R (gene 3570); assay: LTEA_HepaRG_IL6R: Life Technologies and Expression Analysis (LTEA) Assay for Interleukin 6 Receptor (IL6R) using HepaRG (AID 2283510);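 as to AC50: TaqMan qRT-PCR signal normalized to ACTB GAPDH and POLR2A housekeeping genes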
How it was run: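 Differentiated human HepaRG cells, plated 48 h then switched to serum-free induction medium, were dosed in duplicate for 48 h at eight half-log concentrations up to 100 uM in 0.5% DMSO. IL6R mRNA quantified by qRT-PCR, normalized to ACTB/GAPDH/POLR2A; bidirectional fit versus DMSO.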

[3] = read-out: Potassium channel subfamily K member 1 (KCNK1), KCNK1 (gene 3775); assay: LTEA_HepaRG_KCNK1: Life Technologies and Expression Analysis (LTEA) Assay for Potassium channel subfamily K member 1 (KCNK1) using HepaRG (AID 2283511)
How it was run: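 Differentiated HepaRG cells, 48 h exposure in serum-free induction medium with 0.5% DMSO; 8 concentrations, half-log from 100 uM, duplicate. KCNK1 mRNA by qRT-PCR, normalized to ACTB, GAPDH, POLR2A; bidirectional fit vs DMSO.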

[4] = read-out: Keratin 19 (KRT19), KRT19 (gene 3880); assay: LTEA_HepaRG_KRT19: Life Technologies and Expression Analysis (LTEA) Assay for Keratin 19 (KRT19) using HepaRG (AID 2283512)
How it was run: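 Readout is qRT-PCR of KRT19 mRNA, normalized to ACTB, GAPDH and POLR2A, from HepaRG cells treated 48 h with eight-point half-log dilutions topping at 100 uM. Activity in either direction is scored relative to 0.5% DMSO vehicle.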

[5] = read-out: JUN Transcription Factor, JUN (gene 3725); assay: LTEA_HepaRG_JUN: Life Technologies and Expression Analysis (LTEA) Assay for JUN Transcription Factor using HepaRG (AID 2283513)
How it was run: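 Differentiated HepaRG cells were exposed to chemicals for 48 h in serum-free induction medium, 8 concentrations from 100 uM in half-log steps, 0.5% DMSO vehicle, in duplicate. JUN mRNA was quantified by TaqMan qRT-PCR, normalized to ACTB, GAPDH, POLR2A.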

[6] = read-out: Lipase C (LIPC), LIPC (gene 3990); assay: LTEA_HepaRG_LIPC: Life Technologies and Expression Analysis (LTEA) Assay for Lipase C (LIPC) using HepaRG (AID 2283514)
How it was run: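 HepaRG cells, 48 h after plating, treated in duplicate for 48 h in serum-free induction medium over 8 half-log concentrations from 100 uM, 0.5% DMSO. LIPC mRNA by TaqMan qRT-PCR normalized to ACTB/GAPDH/POLR2A; bidirectional fit versus DMSO.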

[7] = read-out: Lipoprotein lipase (LPL), LPL (gene 4023); assay: LTEA_HepaRG_LPL: Life Technologies and Expression Analysis (LTEA) Assay for Lipoprotein lipase (LPL) using HepaRG (AID 2283515)
How it was run: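 Differentiated HepaRG cells, plated 48 h, then exposed 48 h in serum-free induction medium to 8 concentrations (top 100 uM, half-log steps) in 0.5% DMSO, duplicate. LPL mRNA measured by qRT-PCR, normalized to ACTB, GAPDH and POLR2A.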

[8] = read-out: MicroRNA 122 (MIR122), gene 406906; assay: LTEA_HepaRG_MIR122: Life Technologies and Expression Analysis (LTEA) Assay for MicroRNA 122 (MIR122) using HepaRG (AID 2283516); also: the transcript read is the microRNA miR-122
How it was run: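 Differentiated human HepaRG cells were exposed 48 h in serum-free induction medium to eight half-log concentrations (top 100 uM, 0.5% DMSO). Transcript level was measured by TaqMan qRT-PCR, normalized to ACTB, GAPDH and POLR2A, and fitted bidirectionally versus DMSO.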

[9] = read-out: matrix metalloproteinase-10 (MMP10), MMP10 (gene 4319); assay: LTEA_HepaRG_MMP10: Life Technologies and Expression Analysis (LTEA) Assay for matrix metalloproteinase-10 (MMP10) using HepaRG (AID 2283517)
How it was run: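 Differentiated HepaRG cells in serum-free induction medium exposed 48 h in duplicate to 8-point half-log series up to 100 uM in 0.5% DMSO. mRNA quantified by qRT-PCR, normalised to ACTB, GAPDH, POLR2A; bidirectional fit versus DMSO.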

[10] = read-out: MYC, MYC (gene 4609); assay: LTEA_HepaRG_MYC: Life Technologies and Expression Analysis (LTEA) Assay for MYC using HepaRG (AID 2283518)
How it was run: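 Expression changes were scored by TaqMan qRT-PCR with ACTB, GAPDH and POLR2A normalization. Cultures in serum-free induction medium received duplicate 8-point concentration series, highest 100 uM, for 48 h; DMSO (0.5%) served as baseline.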

[11] = read-out: matrix metalloproteinase-3 (MMP3), MMP3 (gene 4314); assay: LTEA_HepaRG_MMP3: Life Technologies and Expression Analysis (LTEA) Assay for matrix metalloproteinase-3 (MMP3) using HepaRG (AID 2283519)
How it was run: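 HepaRG cells (~100,000/well) in serum-free induction medium were dosed in duplicate for 48 h with an 8-point half-log series from 100 uM, 0.5% DMSO. MMP3 mRNA was quantified by Fluidigm TaqMan qRT-PCR, normalized to three housekeeping genes.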

[12] = read-out: Paternally Expressed 10 (PEG10), PEG10 (gene 23089); assay: LTEA_HepaRG_PEG10: Life Technologies and Expression Analysis (LTEA) Assay for Paternally Expressed 10 (PEG10) using HepaRG (AID 2283520)
How it was run: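 Differentiated HepaRG cells, plated 48 h then switched to serum-free induction medium, were exposed in duplicate for 48 h to eight half-log concentrations topping at 100 uM in 0.5% DMSO. PEG10 mRNA was quantified by TaqMan qRT-PCR, normalised to ACTB, GAPDH and POLR2A.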

[13] = read-out: Protein phosphatase 2A (PPP2R4), PTPA (gene 5524); assay: LTEA_HepaRG_PPP2R4: Life Technologies and Expression Analysis (LTEA) Assay for Protein phosphatase 2A (PPP2R4) using HepaRG (AID 2283522)
How it was run: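 Differentiated HepaRG cells in serum-free induction medium were exposed in duplicate for 48 h to eight concentrations, top 100 uM with half-log dilutions, in 0.5% DMSO. PPP2R4 mRNA was quantified by TaqMan qRT-PCR, normalized to ACTB, GAPDH and POLR2A.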

[14] = read-out: Phosphatase and tensin (PTEN), PTEN (gene 5728); assay: LTEA_HepaRG_PTEN: Life Technologies and Expression Analysis (LTEA) Assay for Phosphatase and tensin (PTEN) using HepaRG (AID 2283523)
How it was run: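 HepaRG cells, 48 h after plating, exposed in duplicate for 48 h in serum-free induction medium to 8 half-log concentrations up to 100 uM (0.5% DMSO). PTEN mRNA by qRT-PCR, normalized to ACTB, GAPDH, POLR2A; bidirectional fit versus DMSO.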

[15] = read-out: solute carrier (SLC22A1), SLC22A1 (gene 6580); assay: LTEA_HepaRG_SLC22A1: Life Technologies and Expression Analysis (LTEA) Assay for solute carrier (SLC22A1) using HepaRG (AID 2283524)
How it was run: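 Differentiated human HepaRG cells in serum-free induction medium, exposed 48 h in duplicate to 8-point half-log series from 100 µM top in 0.5% DMSO. SLC22A1 mRNA by TaqMan qRT-PCR normalized to ACTB, GAPDH, POLR2A; bidirectional fit versus DMSO.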

[16] = read-out: Pyruvate Dehydrogenase Kinase 4 (PDK4), PDK4 (gene 5166); assay: LTEA_HepaRG_PDK4: Life Technologies and Expression Analysis (LTEA) Assay for Pyruvate Dehydrogenase Kinase 4 (PDK4) using HepaRG (AID 2283525)
How it was run: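 HepaRG cells plated 48 h, then switched to serum-free induction medium and exposed in duplicate for 48 h to 8 half-log concentrations from 100 uM in 0.5% DMSO. PDK4 mRNA measured by qRT-PCR, normalized to ACTB, GAPDH and POLR2A; bidirectional fit versus DMSO.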

[17] = read-out: Nuclear factor erythroid 2-related factor 2 (Homo sapiens) (UniProt Q16236); assay: LTEA_HepaRG_NFE2L2: Life Technologies and Expression Analysis (LTEA) Assay for Nuclear factor erythroid 2-related factor 2 (NFE2L2) Transcription Factor using HepaRG (AID 2283527);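 also: TaqMan qRT-PCR transcript level normalised to ACTB GAPDH and POLR2A housekeeping genes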
How it was run: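 Differentiated human HepaRG cells, serum-free induction medium, exposed 48 h in duplicate to eight half-log concentrations up to 100 uM in 0.5% DMSO. NFE2L2 mRNA by Fluidigm TaqMan qRT-PCR, normalised to ACTB, GAPDH, POLR2A; bidirectional change versus DMSO.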

[18] = read-out: Nuclear factor NF-kappa-B p105 subunit (Homo sapiens) (UniProt P19838); assay: LTEA_HepaRG_NFKB1: Life Technologies and Expression Analysis (LTEA) Assay for Nuclear Factor Kappa B Subunit 1 (NFKB1) using HepaRG (AID 2283521)
How it was run: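 Human HepaRG cells receive eight half-log concentrations, highest 100 uM, for 48 h. NFKB1 expression is then quantified by qRT-PCR and analysed for up- or down-regulation relative to 0.5% DMSO vehicle.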

[19] = read-out: NAD(P)H dehydrogenase [quinone] 1 (NQO1), NQO1 (gene 1728); assay: LTEA_HepaRG_NQO1: Life Technologies and Expression Analysis (LTEA) Assay for NAD(P)H dehydrogenase [quinone] 1 (NQO1) using HepaRG (AID 2283526)
How it was run: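 Differentiated HepaRG cells, plated 48 h and then switched to serum-free induction medium, were exposed in duplicate for 48 h to 8-point half-log concentrations up to 100 uM in 0.5% DMSO. mRNA measured by qRT-PCR, normalized to ACTB, GAPDH, POLR2A; bidirectional fit versus DMSO.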

Measured: AC50

Sequence of Nuclear factor NF-kappa-B p105 subunit (Homo sapiens) (P19838 whole entry, looked up): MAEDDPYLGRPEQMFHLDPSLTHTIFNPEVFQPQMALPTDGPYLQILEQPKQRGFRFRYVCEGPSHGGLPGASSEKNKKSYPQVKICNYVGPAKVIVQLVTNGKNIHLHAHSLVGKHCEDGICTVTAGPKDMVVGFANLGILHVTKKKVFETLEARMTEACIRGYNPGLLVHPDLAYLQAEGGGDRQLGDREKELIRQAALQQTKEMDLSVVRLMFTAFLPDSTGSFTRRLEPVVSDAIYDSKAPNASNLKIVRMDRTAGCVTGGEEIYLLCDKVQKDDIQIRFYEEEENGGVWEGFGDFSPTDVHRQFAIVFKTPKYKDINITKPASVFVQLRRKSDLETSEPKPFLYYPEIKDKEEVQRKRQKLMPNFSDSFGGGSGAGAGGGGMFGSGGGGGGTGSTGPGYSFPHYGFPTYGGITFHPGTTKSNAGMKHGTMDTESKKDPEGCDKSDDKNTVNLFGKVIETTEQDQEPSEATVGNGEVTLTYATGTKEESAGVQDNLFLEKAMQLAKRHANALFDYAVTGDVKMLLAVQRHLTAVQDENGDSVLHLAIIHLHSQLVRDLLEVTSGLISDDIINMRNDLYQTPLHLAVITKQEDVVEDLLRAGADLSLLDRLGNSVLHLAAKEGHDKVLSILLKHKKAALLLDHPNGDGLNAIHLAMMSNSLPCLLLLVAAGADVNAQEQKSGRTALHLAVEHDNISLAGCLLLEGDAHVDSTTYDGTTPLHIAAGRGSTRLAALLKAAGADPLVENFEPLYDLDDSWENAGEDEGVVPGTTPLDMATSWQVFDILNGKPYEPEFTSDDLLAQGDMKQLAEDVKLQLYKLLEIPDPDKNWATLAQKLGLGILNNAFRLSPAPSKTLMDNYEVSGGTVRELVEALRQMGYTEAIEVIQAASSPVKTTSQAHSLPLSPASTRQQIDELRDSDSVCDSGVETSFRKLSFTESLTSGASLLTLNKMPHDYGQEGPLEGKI
Sequence of Nuclear factor erythroid 2-related factor 2 (Homo sapiens) (Q16236 whole entry, looked up): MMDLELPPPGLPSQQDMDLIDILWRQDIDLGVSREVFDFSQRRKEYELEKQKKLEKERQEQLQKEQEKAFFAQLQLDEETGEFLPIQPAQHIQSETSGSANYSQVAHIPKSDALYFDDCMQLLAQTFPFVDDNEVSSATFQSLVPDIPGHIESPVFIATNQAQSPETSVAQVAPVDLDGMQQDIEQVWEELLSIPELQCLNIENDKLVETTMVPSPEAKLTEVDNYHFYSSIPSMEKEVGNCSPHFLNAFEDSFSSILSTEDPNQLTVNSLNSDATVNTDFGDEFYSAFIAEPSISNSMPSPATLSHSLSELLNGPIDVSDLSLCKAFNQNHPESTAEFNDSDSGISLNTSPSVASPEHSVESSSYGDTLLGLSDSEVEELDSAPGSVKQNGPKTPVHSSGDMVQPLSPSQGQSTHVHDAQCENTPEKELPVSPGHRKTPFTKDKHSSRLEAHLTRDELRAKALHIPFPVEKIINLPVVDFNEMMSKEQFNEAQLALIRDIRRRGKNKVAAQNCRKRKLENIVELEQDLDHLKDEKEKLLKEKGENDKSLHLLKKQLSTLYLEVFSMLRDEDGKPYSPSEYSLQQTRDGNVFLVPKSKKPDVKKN

CC=Cc1ccc(O)c(OC)c1
not listed: [18] | [19]
inactive: all other assays above

CCCCCC(=O)O
not listed: [8] | [19]
inactive: all other assays above

CC(=O)OC/C=C(\C)CCC=C(C)C
not listed: [18]
inactive: all other assays above

c1cc(-c2ccncc2)ccn1
active: [11] 17.6 µM
not listed: [10]
inactive: all other assays above

CCOc1ccc2c(c1)C(C)=CC(C)(C)N2
active: [2] 76.9 µM | [7] 50 µM | [12] 31.8 µM | [13] 50 µM
not listed: [8] | [18] | [19]
inactive: all other assays above

CCCCCCCCCCC
not listed: [8] | [17]
inactive: all other assays above

CC(C)c1ccc(C(=O)N=C(N)N)cc1S(C)(=O)=O
active: [2] 0.276 µM | [3] 0.377 µM | [5] 0.395 µM | [6] 0.607 µM | [7] 0.31 µM | [9] 67.9 µM | [10] 0.343 µM | [11] 1.4 µM | [18] 0.291 µM | [13] 0.532 µM | [14] 0.277 µM | [15] 0.35 µM | [16] 0.362 µM | [19] 0.959 µM
inactive: [1] | [4] | [12]

CCCCCCCC=O
active: [4] 1.32 µM
not listed: [19]
inactive: all other assays above

C[C@]12C=CC(=O)C=C1CC[C@@H]1[C@@H]2C(=O)C[C@@]2(C)[C@H]1CC[C@]2(O)C(=O)CO
not listed: [5] | [8] | [10] | [17] | [19]
inactive: all other assays above

CCCCCCCCCCCCCO
not listed: [8] | [17] | [18]
inactive: all other assays above

CCCCc1ccc2c(n1)[C@@H](c1ccc(OC)cc1C[C@H](C)C(=O)O)[C@H](C(=O)O)[C@H]2c1ccc2c(c1)OCO2
not listed: [18] | [19]
inactive: all other assays above

O=C(O)CCCCC(=O)O
not listed: [8]
inactive: all other assays above

CCc1c(C(=O)NN2CCCCC2)nn(-c2ccc(Cl)cc2Cl)c1-c1ccc(Br)cc1
inactive: [13] | [14]
active: [1] 76.5 µM | [2] 89.1 µM | [3] 58.6 µM | [4] 50 µM | [5] 50 µM | [6] 34.2 µM | [7] 4.13 µM | [8] 29.8 µM | [9] 33.2 µM | [10] 50 µM | [12] 29.3 µM | [18] 74.8 µM | [15] 40.4 µM | [16] 22.1 µM | [19] 80.1 µM

O=c1c(O)c(-c2ccc(O)c(O)c2)oc2cc(O)cc(O)c12
active: [6] 80.5 µM
not listed: [3]
inactive: all other assays above

Cc1nc(C)nc(N2C[C@@H](C)N(c3ccnc([C@@H](C)O)n3)[C@@H](C)C2)n1
active: [11] 25 µM
not listed: [6] | [15]
inactive: all other assays above
